Sampled rows, rich in hits. Any-hit rate of the full collection: about 21%.
Pf growth 48h = Primary qHTS for delayed death inhibitors of the malarial parasite plastid, 48 hour incubation | P. falciparum luciferase growth in erythrocytes, 48 h | Potency, µM (doses to about 28.7 µM), usual class: inhibitors | 310,000 tested, 5.9% active; active means well fitted inhibition curve with a large enough effect; inconclusive means small, poorly fitted or top-dose-only effect, or another doubt; inactive means no such curve, though single readings can be large or run the other way
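Read-out is firefly luciferase luminescence from an integrated reporter in P. falciparum, so falling signal marks reduced parasite growth. Infected erythrocytes were at 2% hematocrit and 0.1% parasitemia (final) in Albumax-supplemented RPMI 1640.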
NS1 inh = qHTS Assay for Inhibitors of Influenza NS1 Protein Function. Potency, µM (series often up to 46.1 µM). 270,000 tested, 0.4% active. AID 2326, 2010; further: actives are rising curves; nearly all actives have a fitted effect of over 50% in size
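Read-out: OD600 growth recovery of NS1-expressing budding yeast. Cells grown overnight at 30C in -URA glucose medium, washed, resuspended and diluted 1:100 in 2% galactose assay medium, pH 6.0. Same strain lacking NS1 served as positive control.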
Pf growth 96h = Primary qHTS for delayed death inhibitors of the malarial parasite plastid, 96 hour incubation; P. falciparum luciferase reporter growth, 96 h; 320,000 tested, 6.9% active; Potency, µM (series often up to 28.7 µM), most hits filed as inhibitors; active means well fitted inhibition curve with a large enough effect; inconclusive means small, poorly fitted or top-dose-only effect, or another doubt; inactive means no such curve, though single readings can be large or run the other way
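Erythrocytes infected with luciferase-expressing P. falciparum were dispensed at 2% hematocrit and 0.05% parasitemia (final), then incubated with compounds 96 hours at 37 C in 5% CO2. Luminescence after detection reagent addition reported growth.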
SARS PLpro yeast = qHTS of Yeast-based Assay for SARS-CoV PLP. S. cerevisiae expressing SARS-CoV PLpro, growth rescue. AID 485353, 2010. 330,000 tested, 0.19% active. Potency, µM (titrated, usually from 32.9 µM), usual class: activators; further: nearly all actives have a fitted effect of over 55% in size
CHX counter = Cycloheximide Counterscreen for Small Molecule Inhibitors of Shiga Toxin. AID 2314, 2010. 300,000 tested, 12% active. cell reporter, cycloheximide protein synthesis inhibition counterscreen. max response, %; in the data active means max response mostly above about 13%, no sharp cut-off; inactive means mostly below about 14%; further: read at 38.3 µM for the half of the compounds with a filed dose
Shiga toxin inh = A qHTS for Small Molecule Inhibitors of Shiga Toxin; 290,000 tested, 9.2% active; Vero cells, Shiga toxin protein synthesis inhibition reporter; inhibition, % at 38.7 µM; in the data active means inhibition mostly above about 28%, no sharp cut-off; inactive means mostly below about 43%
Large screens that a line does not name were inactive. Unless noted, the call rests on the fitted dose curve.

CN1/C(=C\C=Nc2cc(S(=O)(=O)N3CCOCC3)ccc2N2CCOCC2)C(C)(C)c2ccccc21	Pf growth 96h 8.3µM
COc1ccc(NC(=O)C(Cl)=C(Cl)Cl)cn1	Pf growth 48h inconclusive, Pf growth 96h inconclusive, CHX counter 23 (no result: NS1 inh)
O=C1CCC/C1=C/Nc1ccc(Cl)cc1	Pf growth 96h inconclusive, CHX counter 30.5, Shiga toxin inh 71.7 (no result: NS1 inh)
COc1cccc(C(=O)Oc2ccccc2/C=C\C(=O)c2cc3ccccc3o2)c1	Pf growth 48h inconclusive, NS1 inh inconclusive, Pf growth 96h inconclusive, CHX counter 86, Shiga toxin inh 63
COc1ccc(C2=CC(c3cccc(C)c3)n3nnnc3N2)cc1 (stereo unspecified)	CHX counter 28 (no result: Pf growth 48h, NS1 inh, Pf growth 96h, SARS PLpro yeast)
CCOC(=O)c1c(NC(=O)C(Sc2ccccc2)c2ccccc2)sc(C(=O)N(C)C)c1C (stereo unspecified)	Pf growth 48h 3.3µM, NS1 inh inconclusive, Pf growth 96h inconclusive, SARS PLpro yeast inconclusive
O=C(COc1ccc(S(=O)(=O)NC2CCCCC2)cc1)NC1CC1	none
NC(=O)c1nn(-c2ccccc2)nc1NC(=O)Cn1nnc(-c2ccccc2)n1	none
COc1ccc(C(=O)Nc2ccc(Nc3ccccc3)cc2)cc1[N+](=O)[O-]	none
CCOc1ccc(Br)cc1S(=O)(=O)NC(=O)c1ccccc1	none
CCn1c(SCC(=O)Nc2ccccc2C(=O)OC)nnc1-c1ccc(N)cc1	Pf growth 48h inconclusive, NS1 inh inconclusive, Pf growth 96h inconclusive
COc1cccc(-c2nnc(-c3ccc(C)o3)o2)c1	CHX counter 27, Shiga toxin inh 29
CC(C)Cn1c(N)c(C(=O)COC(=O)Cc2cccs2)c(=O)n(C)c1=O	none
Cc1cccc(N2C(=O)CC(N(C(=O)c3ccco3)c3cccc(C)c3)C2=O)c1 (stereo unspecified)	none (no result: Pf growth 96h)
CCCN=Cc1ccc(O)cc1	none
O=C(/C=C/c1ccccc1)c1ccc2c(c1)OCCCCO2	CHX counter 42.8, Shiga toxin inh 41.4
C/C(CC1CC2=C(CC1(C)C)C(C)(C)CCC2)=N\NC(N)=S (stereo unspecified)	Pf growth 96h 1.04µM, SARS PLpro yeast 11.2µM (no result: Pf growth 48h)
CCn1c(SCC(=O)Nc2cc(Cl)ccc2OC)nnc1C1CC1	none
Cc1cc(=O)c2c(O)c3c(O)cc(=O)c4c3c3c(cc(O)c1c23)C(C)(C)C=4O	Pf growth 48h 2.7µM, Pf growth 96h 1.5µM (no result: NS1 inh, SARS PLpro yeast, CHX counter, Shiga toxin inh)
O=C(/C=C/c1cccc([N+](=O)[O-])c1)NC(=S)Nc1ccc(CN2CCOCC2)cc1	none
COc1ccccc1N1C(=O)[C@@H]2[C@H](C1=O)[C@H](C(=O)c1ccc(OC(C)=O)cc1)N1N=CC=C[C@@H]21	none
Cc1ccc(-c2nnn(CC(=O)N(Cc3ccco3)C(C(=O)NC(C)(C)C)c3ccc(C)o3)n2)o1 (stereo unspecified)	Pf growth 48h inconclusive
CS(=O)(=O)N1CCN(c2ccc(C(=O)N3CCOCC3)cc2[N+](=O)[O-])CC1	none
COc1cc(/C=N/NC(=O)COc2ccc(-n3cnnn3)cc2)ccc1OCC(N)=O	none
Cc1ccc(/C=N/Nc2nc(C(C)(C)C)cs2)o1	Pf growth 48h inconclusive, CHX counter 46, Shiga toxin inh 93
CCC(=O)c1ccc2c(c1)N(CCCN1CCN(CCO)CC1)c1ccccc1S2	Pf growth 48h 2.7µM, Pf growth 96h 4.8µM (no result: NS1 inh, SARS PLpro yeast, CHX counter, Shiga toxin inh)
CCOC(=O)c1cnc2c(OC)cccc2c1N1CCN(c2ccc(OC)cc2)CC1	Pf growth 48h 12µM, NS1 inh inconclusive
COc1ccc2cc(C(=O)C3CCCN(C(=O)c4cnn(C(C)C)c4)C3)ccc2c1 (stereo unspecified)	Pf growth 96h inconclusive
CCOC(=O)c1cccc(NC(=O)c2cc3sccc3n2C)c1	CHX counter 39.4, Shiga toxin inh 45.5 (no result: Pf growth 96h)
COc1ccc(CCNC(=O)Cn2cc(C(F)(F)F)cc(Cl)c2=O)cc1OC	Pf growth 48h 6.57µM, Pf growth 96h inconclusive
CCOC(=O)COc1coc(CN2CCN(c3ccc(F)cc3)CC2)cc1=O	Pf growth 96h inconclusive
COc1ccc(N(C(=O)c2snc(C(N)=O)c2N)C(C(=O)NCC2CCCO2)c2ccc(C)o2)cc1OC (stereo unspecified)	Pf growth 48h 8.3µM
CC(C)(C)NC(=O)C(c1ccc(O)cc1)N(Cc1ccco1)C(=O)Cn1nnc(-c2cccs2)n1 (stereo unspecified)	Pf growth 48h 13µM
COc1cccc(N2CCN(c3cnc4ccccc4n3)CC2)c1	CHX counter 36, Shiga toxin inh 94 (no result: NS1 inh)
CCOC(=O)c1c(C=O)c(C)n(Cc2ccc(Cl)cc2)c1C	Pf growth 48h 1.9µM, Pf growth 96h inconclusive
CC(OC(=O)C1CC(=O)N(Cc2ccccc2)C1)C(=O)Nc1cccc(C#N)c1 (stereo unspecified)	Pf growth 96h 6.6µM
CCOc1ccc(S(=O)(=O)Nc2nc3ccc(OC)cc3s2)cc1	none (no result: Pf growth 48h)
O=c1c2ccccc2[nH]c(=S)n1CCCN1CCC(Cc2ccccc2)CC1	none

Screens as filed in PubChem BioAssay.
